In PubChem BioAssay AID1159580 (chemical genetic matrix, 2015):
Where “and” joins values, the source holds several entries; their conditions need not be identical. Equal values may be shown once. In all, about 5,500 compounds went through this assay and about 2,000 (36%) were called active. Another 18% or so got no clear call; they are omitted. Rule as the data show it: active = normalized growth mostly below about 0.91 (no sharp cut-off); inconclusive = no clear call, values can overlap the other calls; inactive = mostly above about 0.92. Some of the results follow.

Assay: chemical genetic growth profiling, strain panel (AID 1159580);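 also: tested at 20 µM; growth read once vehicle control cultures reached saturation at 30 °C; 1 = growth at the plate median or of vehicle wells; lower values mean less growth of the strain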
Details: growth OD

Measured: normalized growth

CCC1C(=O)OCC1Cc1cncn1C (stereo unspecified)
inactive: S. cerevisiae deletion strains, locus YJR075W, strain HOC1, active compounds read low 1.01 and 0.997 and 1.02 | S. cerevisiae deletion strains, locus YKL009W, strain mrt4, active compounds read low 0.99 and 0.991 | S. cerevisiae deletion strains, locus YKL068W, active compounds read low 1 and 0.995 | S. cerevisiae deletion strains, locus YKL085W, strain MDH1 (second series), active compounds read low 1.01 and 1.04 | S. cerevisiae deletion strains, locus YKL085W, strain MDH1, active compounds read low 1.01 and 1.04 | S. cerevisiae deletion strains, locus YKL160W, strain elf1, active compounds read low 1.03 and 1.01 | S. cerevisiae deletion strains, locus YKL190W, strain CNB1, active compounds read low 1.02 and 1.01 | S. cerevisiae deletion strains, locus YKR001C, strain vps1, active compounds read low 1.01 | S. cerevisiae deletion strains, locus YKR026C, strain gcn3, active compounds read low 1.02 and 0.993 | S. cerevisiae deletion strains, locus YKR091W, strain srl3, active compounds read low 1.02 | S. cerevisiae deletion strains, locus YLL001W, strain dnm1, active compounds read low 1.02 | S. cerevisiae deletion strains, locus YLL026W, active compounds read low 1.01 and 1.02 | S. cerevisiae deletion strains, locus YLL041C, strain sdh2, active compounds read low 1.01 and 1.02 | S. cerevisiae deletion strains, locus YLR027C, strain aat2, active compounds read low 1.02 and 1.01 | S. cerevisiae deletion strains, locus YLR039C, strain RIC1, active compounds read low 1.02 and 1.07 | S. cerevisiae deletion strains, locus YLR058C, strain SHM2, active compounds read low 1.01 | S. cerevisiae deletion strains, locus YLR102C, strain apc9, active compounds read low 1.01 and 0.998 | S. cerevisiae deletion strains, locus YLR113W, strain HOG1, active compounds read low 0.972 | S. cerevisiae deletion strains, locus YLR221C, strain rsa3, active compounds read low 1.02 and 1.01 | S. cerevisiae deletion strains, locus YLR258W, strain gsy2, active compounds read low 1.02 and 1.01 | S. cerevisiae deletion strains, locus YLR262C, strain YPT6 (second series), active compounds read low 1.04 and 1.05 | S. cerevisiae deletion strains, locus YLR262C, strain YPT6, active compounds read low 1.04 and 1.1 | S. cerevisiae deletion strains, locus YLR268W, strain sec22, active compounds read low 1.06 and 0.999 | S. cerevisiae deletion strains, locus YLR320W, strain mms22, active compounds read low 1.03 and 1.02 | S. cerevisiae deletion strains, locus YLR330W, strain CHS5, active compounds read low 1.01 | S. cerevisiae deletion strains, locus YLR342W, strain FKS1 (second series), active compounds read low 0.996 and 1 | S. cerevisiae deletion strains, locus YLR342W, strain FKS1, active compounds read low 1.02 | S. cerevisiae deletion strains, locus YLR357W, strain rsc2, active compounds read low 0.988 and 0.997 | S. cerevisiae deletion strains, locus YLR370C, strain arc18, active compounds read low 1.01 and 1.02 | S. cerevisiae deletion strains, locus YLR371W, strain rom2, active compounds read low 1.01 and 0.995 | S. cerevisiae deletion strains, locus YLR384C, strain iki3, active compounds read low 1.02 and 1.03 | S. cerevisiae deletion strains, locus YLR418C, strain cdc73, active compounds read low 1.02 | S. cerevisiae deletion strains, locus YML016C, strain PPZ1, active compounds read low 1.01 | S. cerevisiae deletion strains, locus YML032C, strain rad52, active compounds read low 1.03 and 0.985 | S. cerevisiae deletion strains, locus YML120C, strain ndi1, active compounds read low 1.02 and 1.03 | S. cerevisiae deletion strains, locus YML124C, strain tub3, active compounds read low 1.01 and 0.994 | S. cerevisiae deletion strains, locus YMR058W, strain fet3, active compounds read low 1.01 and 1.02 | S. cerevisiae deletion strains, locus YMR078C, strain ctf18, active compounds read low 1.02 and 0.99 | S. cerevisiae deletion strains, locus YMR125W, strain sto1, active compounds read low 1.02 | S. cerevisiae deletion strains, locus YMR129W, active compounds read low 1.01 and 1.02 | S. cerevisiae deletion strains, locus YMR205C, strain PFK2, active compounds read low 1.04 and 1.02 | S. cerevisiae deletion strains, locus YMR223W, strain ubp8, active compounds read low 0.991 and 1 | S. cerevisiae deletion strains, locus YMR231W, strain pep5, active compounds read low 1.02 and 1.01 | S. cerevisiae deletion strains, locus YMR263W, strain SAP30, active compounds read low 1.01 and 0.995 and 1.02 | S. cerevisiae deletion strains, locus YMR307W, strain GAS1, active compounds read low 0.989 and 1.01 and 0.99 | S. cerevisiae deletion strains, locus YNL067W, strain RPL9B, active compounds read low 1.01 | S. cerevisiae deletion strains, locus YNL071W, strain lat1, active compounds read low 1.01 and 1.02 | S. cerevisiae deletion strains, locus YNL128W, strain TEP1, active compounds read low 1.01 | S. cerevisiae deletion strains, locus YNL153C, strain GIM3, active compounds read low 1.02 and 0.971 | S. cerevisiae deletion strains, locus YNL175C, strain NOP13, active compounds read low 1.01 and 0.972 | S. cerevisiae deletion strains, locus YNL183C, strain NPR1, active compounds read low 0.95 | S. cerevisiae deletion strains, locus YNL197C, strain WHI3, active compounds read low 1.01 and 0.989 | S. cerevisiae deletion strains, locus YNL209W, strain ssb2, active compounds read low 1.02 | S. cerevisiae deletion strains, locus YNL224C, strain SQS1, active compounds read low 1 and 0.989 | S. cerevisiae deletion strains, locus YNL233W, strain BNI4, active compounds read low 1.01 and 1.02 | S. cerevisiae deletion strains, locus YNL248C, strain rpa49, active compounds read low 1 and 1.01 | S. cerevisiae deletion strains, locus YNL250W, strain rad50, active compounds read low 1.01 and 0.986 | S. cerevisiae deletion strains, locus YNL271C, strain bni1, active compounds read low 1.01 | S. cerevisiae deletion strains, locus YNL298W, strain CLA4, active compounds read low 1.01 and 0.999 | S. cerevisiae deletion strains, locus YNL307C, strain MCK1, active compounds read low 1.02 and 1.01 | S. cerevisiae deletion strains, locus YNL322C, strain KRE1 (second series), active compounds read low 1.02 | S. cerevisiae deletion strains, locus YNL322C, strain KRE1, active compounds read low 1.01 | S. cerevisiae deletion strains, locus YNR049C, strain mso1, active compounds read low 1.02 and 1.01 | S. cerevisiae deletion strains, locus YNR052C, strain pop2, active compounds read low 1.01 and 0.997 | S. cerevisiae deletion strains, locus YOL006C, strain TOP1, active compounds read low 1.1 and 1.08 | S. cerevisiae deletion strains, locus YOL012C, strain htz1 0.844 and 0.846 | S. cerevisiae deletion strains, locus YOL147C, strain pex11, active compounds read low 1.02 and 0.99 | S. cerevisiae deletion strains, locus YOR001W, strain rrp6, active compounds read low 0.998 and 1.02 | S. cerevisiae deletion strains, locus YOR061W, strain CKA2, active compounds read low 1.01 and 1.02 | S. cerevisiae deletion strains, locus YOR069W, strain VPS5, active compounds read low 1.01 | S. cerevisiae deletion strains, locus YOR070C, strain gyp1, active compounds read low 1.02 | S. cerevisiae deletion strains, locus YOR080W, strain dia2, active compounds read low 1.02 | S. cerevisiae deletion strains, locus YOR083W, strain WHI5 (second series), active compounds read low 0.992 and 1 | S. cerevisiae deletion strains, locus YOR083W, strain WHI5, active compounds read low 1.02 | S. cerevisiae deletion strains, locus YOR106W, strain vam3, active compounds read low 1.02 | S. cerevisiae deletion strains, locus YOR136W, strain idh2, active compounds read low 1.02 and 1 | S. cerevisiae deletion strains, locus YOR144C, strain elg1, active compounds read low 1.02 and 0.993 | S. cerevisiae deletion strains, locus YOR184W, strain ser1, active compounds read low 1.04 and 1.01 | S. cerevisiae deletion strains, locus YOR231W, strain MKK1, active compounds read low 0.976 | S. cerevisiae deletion strains, locus YOR265W, strain rbl2, active compounds read low 1.02 and 1.01 | S. cerevisiae deletion strains, locus YOR270C, strain vph1, active compounds read low 1.02 and 1.07 | S. cerevisiae deletion strains, locus YOR290C, strain snf2, active compounds read low 1.03 and 0.969 | S. cerevisiae deletion strains, locus YOR316C, strain cot1, active compounds read low 1.02 and 0.999 | S. cerevisiae deletion strains, locus YPL051W, strain arl3, active compounds read low 1.02 and 1.01 | S. cerevisiae deletion strains, locus YPL055C, strain LGE1, active compounds read low 1.06 and 1 | S. cerevisiae deletion strains, locus YPL078C, strain atp4, active compounds read low 1.02 and 1.01 | S. cerevisiae deletion strains, locus YPL106C, strain sse1, active compounds read low 1.02 | S. cerevisiae deletion strains, locus YPL240C, strain hsp82, active compounds read low 1.03 and 1.02 | S. cerevisiae deletion strains, locus YPL241C, strain CIN2, active compounds read low 1.01 | S. cerevisiae deletion strains, locus YPL256C, strain CLN2, active compounds read low 0.979 | S. cerevisiae deletion strains, locus YPR119W, strain clb2, active compounds read low 1.01 and 0.99 | S. cerevisiae deletion strains, locus YPR141C, strain kar3, active compounds read low 1.01 and 1 | S. cerevisiae deletion strains, locus YPR163C, strain tif3, active compounds read low 1.03 and 0.994 | S. cerevisiae deletion strains, locus YPR167C, strain met16, active compounds read low 1.02 and 0.995 | S. cerevisiae deletion strains, strain wtn01, active compounds read low 1.03 and 0.997 | S. cerevisiae strains, strain wild type, active compounds read low 1.01
